Assay [1] in a line: Viability qHTS for spleen associated tyrosine kinase inhibitor (SYKi) naive MV4-11 cells (AID 1963823). Also: nearly all actives have a fitted effect of over 40% in size. In outline: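 Viability of MV4-11 AML cells lacking prior SYK inhibitor exposure is scored by CellTiter-Glo luminescence following 72 hr compound incubation at 37 C, 5% CO2, seeded at 500 cells per well.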
On the technique in general: qHTS replaces the single test concentration by a dilution series.

Assay [2] in a line: Viability qHTS for spleen associated tyrosine kinase inhibitor (SYKi) drug resistant MV4-11 cells (AID 1963824). Also: nearly all actives have a fitted effect of over 35% in size. In outline:
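CellTiter-Glo luminescence, read 10 min after reagent addition, reports viability after a 72 hr compound exposure. Cells are an MV4-11 line made resistant to SYK inhibition, seeded at 500 per well onto compound-containing plates.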

Structures are written as SMILES. Records with an inconclusive call do not appear. Unmarked numbers belong to inactive results. Activity calls are given as the source filed them. Calls follow the shape of the dose curve; as a rule, active = well fitted cell-killing curve with a large enough effect; inconclusive = small, poorly fitted or top-dose-only effect, or effect the other way; inactive = no such curve, though single readings can be large or run the other way.
Potency is read from the fitted curve at half-maximal effect.

Take `COc1ccc2c(c1)/C(=C/c1cnc[nH]1)C(=O)N2`: the Potency in assay [1] was 0.461 µM (active); in assay [2] it was 1.64 µM (active).

Consider `COC(=O)C1(C)CCC(=O)C2(C)c3c(O)cc(C(C)C)cc3C(O)C(OC(C)=O)C12` (stereo unspecified), for which the Potency entry in assay [1] and in assay [2] was “inactive” each time.

Turning to `CC/C=C/C=C/C1(C)OC(OC)=C(C(=O)C2C(C)C(=O)c3cc(OC)c(O)c(O)c3C2(C)O)C1=O` (stereo unspecified), the Potency in assay [1] and in assay [2] was 10 µM (active) in each case.

On to `CC1=CC2/C=C(\C)CCC(O)C(O)/C=C/C(=O)C23C(=O)NC(CC(C)C)C3C1C` (stereo unspecified), for which the Potency in assay [1] was 1.26 µM (active); in assay [2], 1.42 µM (active).

Consider `C[C@]12CC[C@H](O[C@@H]3O[C@H](CO)[C@@H](O)[C@H](O)[C@H]3O[C@@H]3O[C@H](CO)[C@@H](O)[C@H](O)[C@H]3O)CC1=CC[C@@H]1[C@@H]2CC[C@]2(C)[C@@H](C3=CC(=O)OC3)CC[C@]12O`, for which the Potency is 6.11 µM (active) in assay [1] and 4.32 µM (active) in assay [2].

Consider `Clc1ccc(CO/N=C(\Cn2ccnc2)c2ccc(Cl)cc2Cl)c(Cl)c1`, for which the Potency in assay [1] was 13.3 µM (active); in assay [2] it was 9.44 µM (active).

For `O=C1N[C@@H](Cc2ccccc2)CN2CCCC[C@@H]12`, the Potency entry in assay [1] and in assay [2] was “inactive” throughout.

Consider `COC1CC(O[C@H]2CC[C@@]3(C)C(=CCC4C3C(O)[C@@H](O)[C@]3(C)[C@@H](C(C)=O)CC[C@]43O)C2)OC(C)C1OC1CC(OC)C(OC2OC(C)C(O)C(O)C2O)C(C)O1` (stereo partly specified), for which the viability (% of control) in assay [1] is 67.1% [at 9.25 µM]. Moreover, the viability, % of control in assay [2] was 103% [at 9.25 µM].

Turning to `O=C(N[C@H]1CN2CCC1CC2)c1cc2cccc(Cl)c2s1`, the Potency is 14.6 µM (active) in assay [1] and 20.6 µM (active) in assay [2].

In the case of `C#C[C@]1(O)CC[C@H]2[C@@H]3CC[C@H]4Cc5nc6nc7ccccc7n6cc5C[C@]4(C)[C@H]3CC[C@@]21C`, the Potency in assay [1] was 9.2 µM (active); in assay [2] it was 7.31 µM (active).

`O=C(NCCN1CCC2(CC1)C(=O)NCN2c1cccc(F)c1)c1ccc2ccccc2c1`: the values for the Potency in assay [1] and in assay [2] were 9.2 µM (active) and 5.8 µM (active), respectively.

On to `CC(=O)O[C@H]1C[C@@H](C)O[C@H]2O[C@@H]3CC4CC[C@@H]5C(CC[C@]6(C)[C@@H](C7=CC(=O)OC7)CC[C@]56O)[C@@]4(C=O)C[C@H]3O[C@]21O` (stereo partly specified), for which the Potency in assay [1] was 0.0432 µM (active); in assay [2] it was 0.0485 µM (active).

Consider `C=C1C(=O)O[C@@H]2[C@H]3C(=C)[C@@H](O)C[C@H]3C(=C)C[C@@H](O)[C@@H]12`, for which the Potency in assay [1] and in assay [2] was 3.66 µM (active) throughout.

Turning to `C[C@@H]1C[C@@H](O)[C@]2(O)O[C@@H]3C[C@@]4(C=O)C(CC[C@@H]5C4CC[C@]4(C)[C@@](O)(C6=CC(=O)OC6)CC[C@]54O)C[C@H]3OC2O1` (stereo partly specified), the values for the Potency in assay [1] and in assay [2] were 0.796 µM (active) and 0.709 µM (active), respectively.

On to `C=C(C)[C@@H]1[C@H]2OC(=O)[C@H]1[C@]1(O)C[C@H]3O[C@]34C(=O)O[C@H]2[C@]14C`, for which the Potency result in assay [1] and in assay [2] was “inactive” in each case.

As for `COC1CC(O[C@H]2CC[C@]3(C)C4CC[C@]5(C)[C@@H](C6=CC(=O)OC6)[C@@H](OC(C)=O)C[C@]5(O)C4CC[C@@H]3C2)OC(C)C1O` (stereo partly specified), the values for the Potency in assay [1] and in assay [2] were 0.252 µM (active) and 0.178 µM (active), respectively.

As for `CO[C@@H]1[C@H](O)[C@@H](O[C@@H]2C[C@H]3CC[C@@H]4C(CC[C@]5(C)[C@@H](C6=CC(=O)OC6)CC[C@]45O)[C@@]3(C)[C@H](O)C2)O[C@H](C)[C@@H]1O[C@@H]1O[C@H](CO)[C@@H](O)[C@H](O)[C@H]1O` (stereo partly specified), the Potency was 0.0968 µM (active) in assay [1] and 0.0544 µM (active) in assay [2].

In the case of `C[C@@H]1Cc2c(Cl)cc(C(=O)N[C@@H](Cc3ccccc3)C(=O)O)c(O)c2C(=O)O1`, the Potency in assay [1] is 0.718 µM (active); in assay [2] it was 0.286 µM (active).

`COCC1OC(=O)c2coc3c2C1(C)C1=C(C3=O)C2CCC(=O)C2(C)CC1O` (stereo unspecified): the Potency entry in assay [1] and in assay [2] was “inactive” throughout.

In the case of `CC[C@H]1C[C@@H]2CC[C@@H](O2)[C@@H](C)C(=O)O[C@H](CC)C[C@H]2CC[C@H](O2)[C@H](C)C(=O)O[C@@H](C)C[C@@H]2CC[C@@H](O2)[C@@H](C)C(=O)O[C@H](CC)C[C@H]2CC[C@H](O2)[C@H](C)C(=O)O1`, the Potency was 0.0122 µM (active) in assay [1] and 0.0137 µM (active) in assay [2].

With `COC1CC(OC2CCC3(C=O)C(CCC4C3CCC3(C)C(C5=CC(=O)OC5)CCC43O)C2)OC(C)C1O` (stereo unspecified), the Potency in assay [1] is 0.0893 µM (active); in assay [2], 0.0709 µM (active).

`C=CCC1=C(C)C(OC(=O)C2C(C=C(C)C)C2(C)C)CC1=O` (stereo unspecified): the Potency was 5.45 µM (active) in assay [1] and 9.69 µM (active) in assay [2].

Take `CN1C(=O)[C@@H](Cc2c[nH]c3ccccc23)N=C(c2ccccc2F)c2ccccc21`: the Potency in assay [1] and in assay [2] was 20.6 µM (active) each time.

The values above are taken from PubChem BioAssay (NCATS).
